Source: PubChem BioAssay
Vc quorum ag – quorum light induction in luxS cqsA deficient V. cholerae. V. cholerae BH1578 lux reporter, luminescence, 6 h. activation, % at 18.7 µM. 350,000 tested, 0.16% active. AID 588436; in the data active = activation mostly above about 9.7%, no sharp cut-off
CCHF vOTU inh-1 – CCHFV vOTU protease inhibition. Pep-AMC fluorescence. inhibition, % at 11.5 µM. 370,000 tested, 0.55% active. AID 651958; note: 0% = vehicle wells with enzyme and 100% = no enzyme wells
FBA Mtb inh – inhibitors of M. tuberculosis fructose-bisphosphate aldolase | P9WQA3 | purified M. tuberculosis FBA, fluorescence read-out | inhibition, % at 1 µM | 360,000 tested, 2.3% active; in the data active = inhibition above about 27%;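 note: 0% = vehicle and 100% = reference inhibitor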
Target sequence (P9WQA3 whole entry, looked up): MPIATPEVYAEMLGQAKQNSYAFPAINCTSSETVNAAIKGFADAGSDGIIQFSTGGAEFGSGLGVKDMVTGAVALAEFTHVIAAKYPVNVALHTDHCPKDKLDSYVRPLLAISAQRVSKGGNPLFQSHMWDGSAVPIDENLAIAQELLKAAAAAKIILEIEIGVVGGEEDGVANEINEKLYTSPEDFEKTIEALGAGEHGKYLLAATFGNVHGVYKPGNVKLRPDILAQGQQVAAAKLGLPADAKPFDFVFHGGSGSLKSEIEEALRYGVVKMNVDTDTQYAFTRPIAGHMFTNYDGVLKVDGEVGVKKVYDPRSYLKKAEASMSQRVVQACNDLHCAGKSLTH
GDH-TPI counter – GDH-TPI coupled enzyme inhibition counter-screen. GDH-TPI coupled enzyme counterscreen, NADH absorbance. 360,000 tested, 1.2% active. AID 588335. inhibition, % at 4.8 µM;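 note: 0% = DMSO wells and 100% = wells lacking the enzyme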
CCHF vOTU inh-2 – CCHFV vOTU protease inhibition, confirmation. shares compounds with CCHF vOTU inh-1. AID 686976. inhibition, % at 11.5 µM. Recombinant CCHFV vOTU, Pep-AMC fluorescence. 1,900 tested, 17% active
* hit, by the source's call; i = inactive; · = no result shown. Shown are actives, neighbours in structure and some others; about 3.9% of the full set was active somewhere. Cut-off read from the data, not from the text of the source, unless noted: active = inhibition above about 30%; inactive = the rest.

SMILES | Vc quorum ag | CCHF vOTU inh-1 | FBA Mtb inh | GDH-TPI counter | CCHF vOTU inh-2
C/C=C\C=C/C(=O)Nc1cccc(C2=NOC3(C2)C[C@@H](C(N)=O)N(C(=O)[C@H]2CCC(=O)N2)C3)c1 (stereo not given in full) | -0.3 | · | 2.0 | 13.8 | ·
O=C(O)CSc1cc(NS(=O)(=O)c2ccc(Br)cc2)c2ccccc2c1O | 1.6 | 114.2* | 3.3 | -0.4 | 104.0*
Cc1cc(N2C(=O)C(O)=C(C(=O)c3cc4ccccc4o3)C2c2cccc(Br)c2)no1 (stereo not given) | -0.7 | 31.6* | 2.7 | 14.7 | 18.2
O=C(Nc1c(-c2ccc3c(c2)OCO3)[nH][nH]c1=O)c1ccccc1 | · | 42.3* | 5.3 | · | -5.9
COC(=O)c1ccc(CNC(=O)COC(=O)/C=C/c2ccc(O)c(OC)c2)cc1 | i | 5.4 | 3.6 | 19.0 | ·
CCOC(=O)C1CCN(C(=O)c2c(C)oc3c2C(=O)c2ccccc2C3=O)CC1 | · | 61.2* | -1.3 | -8.2 | 46.2*
CCO[C@@H]1OC(C(=O)NCc2nc3ccccc3[nH]2)=C[C@H](c2csc3ccccc23)[C@H]1CCCO | -0.9 | 4.1 | -3.0 | -2.8 | ·
CCN(CC)C(=O)CN(c1cc2c(cc1OC)oc1ccccc12)S(=O)(=O)c1ccc(C)cc1 | -3.2 | 30.2* | -0.7 | 16.8 | -22.7
Cc1ccc(S(=O)(=O)N2[C@@H](c3ccccc3)C(C(=O)O)=CC[C@H]2c2ccc(C(C)C)cc2)cc1 | -0.4 | 30.4* | -1.4 | 0.8 | 2.3
CCN(C(=O)CSc1nccc(=O)[nH]1)C1CCCCC1 | -0.2 | 4.3 | 3.0 | 9.6 | ·
Cc1ccc(/C=N/N=C2/NC(=O)C(CC(=O)Nc3ccccc3)S2)o1 (stereo not given) | -0.4 | -6.1 | -1.3 | 29.8 | ·
COC(=O)c1sc(N2C(=O)C(O)=C(C(=O)c3ccc(C)o3)C2c2ccc([N+](=O)[O-])cc2)nc1C (stereo not given) | -0.3 | 31.4* | -0.8 | -2.4 | -1.4
O=[N+]([O-])c1cc(Cl)cc(/C=N/NC(=S)Nc2ccc(S(=O)(=O)N3CCOCC3)cc2)c1O | -2.4 | 39.2* | -10.2 | 19.9 | 3.4
CC1OC2CC(=O)OC2C2=C1C(=O)c1c(O)cccc1C2=O (stereo not given) | -0.3 | 97.7* | -4.7 | 0.0 | 91.1*
c1cc(-c2noc(CCC3CCCC3)n2)ccn1 | -0.3 | 3.0 | 1.6 | 0.8 | ·
Nc1cc(C(=O)OCC(=O)N2CCCC2)ccc1Cl | i | 3.9 | 15.7 | -4.3 | ·
Cc1ccc(/C=N/n2c(-c3ccccc3)n[nH]c2=S)cc1 | -0.9 | 9.4 | -1.4 | -0.7 | ·
COC(=O)CCCNC(=O)c1ccc(OS(=O)(=O)c2cc([N+](=O)[O-])ccc2C)cc1 | -0.5 | 12.4 | -0.9 | -1.8 | ·
CC(=O)Nc1ccc(S(=O)(=O)Nc2cccn(Cc3ccc(C)cc3)c2=O)cc1 | -0.3 | -12.7 | 1.0 | 1.3 | ·
COC(=O)C1CN(Cc2ccc(F)cc2)CCS(=O)(=O)N1Cc1cn(Cc2ccc(F)cc2)nn1 (stereo not given) | · | 30.0* | · | · | -9.9
CC(C)N1CC(COc2ccccc2Cl)OC1=O (stereo not given) | -0.3 | -1.6 | 7.6 | 0.0 | ·
CC(=O)Nc1cc(-c2ccccc2N(C)C)cn2c(-c3cccc(C(F)(F)F)c3)cnc12 | i | 33.6* | 5.9 | 8.0 | -2.4
CC(=O)c1cccc(-c2ccnc3c2CC(C(=O)Nc2cccc(C(F)(F)F)c2)O3)c1 (stereo not given) | -0.8 | 33.1* | -3.0 | -4.6 | -7.8
COc1cccc(/C=N/Nc2nccnc2Cl)c1O | i | 8.9 | -5.4 | 8.0 | ·
CCNc1nc(Cl)nc(N(NC(C)=O)C(C)C)n1 | -0.7 | 1.4 | -1.4 | -7.8 | ·
SMILES | Vc quorum ag | CCHF vOTU inh-1 | FBA Mtb inh | GDH-TPI counter | CCHF vOTU inh-2
O=C(N/N=C/c1ccc(Br)o1)/C(=C/c1ccc([N+](=O)[O-])cc1)NC(=O)c1ccccc1 | 0.8 | 37.7* | 2.8 | 46.5* | -4.7
C#CCNC(=O)C[C@H]1C[C@@]2(C(=O)OC)C(=C[C@H](C(C)C)O[C@@H]2C2CC2)N(CCCCCCCC)C1=O | · | 38.8* | · | · | 13.6
Cc1snc(S(=O)(=O)/C(C#N)=N/Nc2cccc(C(F)(F)F)c2)c1C#N | -0.1 | · | -7.7 | 20.0 | ·
CC(=O)c1ccc(NC(=S)Nc2cccc3cnccc23)cc1 | i | 39.0* | 3.2 | 16.1 | 81.5*
COCCCN1C(=O)C(CC(=O)NCCN2CCOCC2)CC(C(=O)N2CCOCC2)=C1C (stereo not given) | · | 39.4* | · | · | -18.2
O=C(O)CCc1nn2c3ccccc3n(CC(=O)c3ccccc3)c2nc1=O | -2.5 | -29.0 | 26.8 | -4.7 | ·
COc1cc(COC(=O)Oc2ccc(CNC(C)=O)cc2OC)c([N+](=O)[O-])cc1OC | 2.8 | 31.3* | 0.0 | 5.8 | -11.2
